# Reference: the supplement of paper PMC11417369
# Whole data set: some 25,000 sequences, median “ln(normalized median fluorescence intensity)” near 7.1, cut for the highest 2% near 10. The list comes from a sample in which the highest values are over-represented; it also holds similar and randomly drawn sequences.
# Test system: PfSIP2 AP2 domain 1 (GST-tagged)
# Test: gcPBM binding intensity (ln(normalized median fluorescence intensity)); higher = stronger DNA binding
# Procedure, shortened: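 Binding intensity is the highest Masliner-normalised natural-log median intensity over replicate spots in either probe orientation. To obtain it, GST-tagged P. falciparum DNA-binding domains made in E. coli were incubated for 1 h on an Agilent 4 × 180k array of primer-extended double-stranded 36-bp intergenic genomic probes plus negative controls. Detection used Alexa488 anti-GST antibody with scanning at 488 nm.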
row,Sequence,gcPBM binding intensity (ln)
1,GAAATGTGATAATATACACACACGCATATATATATA [CACACA_site4332],9.04
2,AGCATTTTTCATTTTGCACACATGTTTTATGTGTAT [CACACA_site3454],7.11
3,TAAATATATATATATAGTACAATATAATTATGATAT [XGTACX_site258],7.24
4,GATGAAAATAGAAATACACACTAAAAAATAAAATTA [CACACA_site4764],6.75
5,ATTAAATGCACATATACACACACCCAATTTTAAGTT [CACACA_site3049],7.4
6,AAATATATGTTATATGTGCACTTTTTTTTTTTTTTT [GTGCAC_site9667],10.4
7,ATATATATATATATATGTACATAGAGAAGTATCTTT [XGTACX_site4737],9.91
8,CCATAGATATTTTATACACACATATAATATATTAAT [CACACA_site373],7.17
9,TTAATATAATTAAAATGTACTTATTTGTAAACATTA [XGTACX_site6313],6.78
10,ACATATGAATATAATACACACTTGTATTATTAATAT [CACACA_site8546],6.85
11,ATATGGAATGATCATAGTACATAATTTAAAATTTTA [XGTACX_site3568],6.74
12,ATATATATATATAGTGCACACATATAAAATATATAT [CACACA_site8884],10.1
13,AATTGAATAAATTAAACATGCACAGATGTTCTATTT [TGCATGCA_site692],6.89
14,GATTCATCTAAACACCGTACATATTATATATATATA [XGTACX_site6030],9.22
15,AAATAAATAAATATACGTACATATATATAATATATA [XGTACX_site5124],7.23
16,AATGTGATAATATACACACACGCATATATATATATA [CACACA_site323],9.89
17,AATTTTGGAACGTGCACACATATGTAATATATATAT [CACACA_site3067],10.1
18,TATACTTTATATATTTTGTATATATATTTTTTTTAT [TGCATGCA_negctrl_site530],7
19,TTATTTTAATAACCTACACACATTTTGTATATTTTA [CACACA_site4000],6.81
20,TGTAATATGAAATGTGTACACACGCACCCACAAAAA [CACACA_site8948],10.9

row,Sequence,gcPBM binding intensity (ln)
1,TGAAGGTCAGTTCACAGTACCCAGTAACTCTACGGA [XGTACX_site2554],6.62
2,ACAAAATAATTGTTTACACACCCATTTGTAATTTTA [CACACA_site3615],6.88
3,GTATGAAAAAAAATATGTACACATATATATTTGGTA [XGTACX_site6309],7.07
4,AATATTTTAAGGCACACACACAAAAAAAAAAAAAAA [CACACA_site2890],7.22
5,TAGCTGTTCAAAAAATGTACATATATAATATATATA [XGTACX_site5842],7.49
6,TATAACACACAATGATGTACATTACATTATTTTTTA [XGTACX_site2076],7.06
7,TATAATAATATTATAGTGCATATTATTTATATATAA [GTGCAC_site9820],8.67
8,AAAATATAAATTCATGTGCACATATATATTTTGTTA [GTGCAC_site9782],8.24
9,TTTTCAAAAATATATACACACATGCATATTACGGTG [CACACA_site775],6.98
10,ATTATAAAAGAATTTTTTTTTATTTCATTAAAATAT [CACACA_negctrl_site1137],6.57
11,TATTTATTTATGTGTTGTACAAATAAATAGAGGTAT [XGTACX_site6408],7.35
12,AAAATACGAATATAAACATGCACCATATAGAACAAA [TGCATGCA_site925],10.7
13,ATATTATATTGGATGTTGCACTTAACAAAAGGATAT [GTGCAC_site9478],8.76
14,AATAATGAAAAATCAAATAACCTAAATTACAACTGT [XGTACX_negctrl_site65],6.91
15,GACATATAAATATACACACATACGTAAGTATATTAA [CACACA_site1790],6.91
16,AAGAAAATATATTCACATGAAGAATTAAAATAAAAC [TGCATGCA_negctrl_site119],7.14
17,TAATATGAAATGTGTACACACGCACCCACAAAAAAA [CACACA_site8949],10.7
18,AAAAAAAAAAAAAAAGGTACAGTAAAAAATTCCTCT [XGTACX_site5947],7.41
19,TTTTAATTTATTTATGCACACATATATAATTACACA [CACACA_site8126],7.52
20,TTTTTATTAATAGATATAAATATATAATATGAATGT [TGCATGCA_negctrl_site309],7.04

row,Sequence,gcPBM binding intensity (ln)
1,TTCCTGTTAATTACAACACACAATTTTTATTTTATG [CACACA_site779],7.16
2,CAAAATTAATAAGTCACACACACATCTATAATATAT [CACACA_site6519],6.78
3,TTCTAATATTTACATAATATATAGAAATATAAAGGT [XGTACX_negctrl_site504],7.4
4,TATATTTCTTCTATAACATGCAGATATATGAAAATA [TGCATGCA_site971],7.11
5,TTGCATTAATTTATGTGTACATATAAATTTTTATTT [XGTACX_site3060],7.41
6,TAAAAATAAATAAATACATGCACCAAAAATAAATTT [TGCATGCA_site801],10.2
7,AAAATAAAAAAAATAAATAAAAAAAATAATAATAAA [CACACA_negctrl_site563],6.55
8,CAAATATGTCTTATTCGTACACATATATATATATAT [XGTACX_site8817],9.64
9,ATAAATAATATATATACACACATATCTATACATATT [CACACA_site487],7.05
10,TGTGCGGAAATAAGTGCACACATAGATATCTGTATT [CACACA_site5935],10.9
11,AAAGAATTATATAAGGTGCACGAATGTTTCTTTAAT,10.9
12,ATATGCACTCATTGTGCACACGCATATTACGAAAAG [CACACA_site2637],11
13,ATATATTTTTATGTAGTGCATTTAAATAATAAATGC,8.42
14,CATTTTGTTTTAAAGTGTACATTATGTAATATAAAA [XGTACX_site647],7.15
15,AAAAAAAAAAAACACACACACACACCCAAATATATA [CACACA_site150],7.14
16,CAGGTGCACTATATTACACACGCTTCTTTTTTTTTA [CACACA_site2069],12.4
17,AGATATTATAATTAATGTACAAAAAGAAAAAATAGA [XGTACX_site8964],7.04
18,AGAATTAAAATAAAGGTGCATTTTTTTGTTTCATGT,11
19,AGATCATAATATTATACACACATTATGTATATGTAA [CACACA_site1490],6.84
20,TTTAGTTTTTATATAGCACACATATTGTGATTATGT [CACACA_site8316],6.96
